Reference: PubChem BioAssay AID1159580 (chemical genetic matrix, 2015)
“And” between values parts separate entries of the source, which are not always exact repeats. Equal values may be shown once. Hit rate of the full screen: of about 5,500 compounds, about 2,000 (36%) were called active. About 18% were inconclusive and are not listed. Cut-off read from the data, not from the text of the source: active = normalized growth mostly below about 0.91 (no sharp cut-off); inconclusive = no clear call, values can overlap the other calls; inactive = mostly above about 0.92. The list shows a part of the results.

Test: chemical genetic growth profiling, strain panel (AID 1159580);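 note: tested at 20 µM; growth read once vehicle control cultures reached saturation at 30 °C; 1 = growth at the plate median or of vehicle wells; lower values mean less growth of the strain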
Conditions: S. cerevisiae deletion strains, growth OD

Measured: normalized growth

C=C1c2c(Cl)ccc(O)c2C(O)=C2C(=O)[C@]3(O)C(O)=C(C(N)=O)C(=O)[C@@H](N(C)C)[C@@H]3[C@@H](O)[C@H]12
active: locus YER015W, strain faa2, stronger effect = lower value 0.912
inactive: locus YAL013W, strain DEP1, stronger effect = lower value 0.972 | locus YAL021C, strain ccr4, stronger effect = lower value 0.964 | locus YAL026C, strain drs2, stronger effect = lower value 0.934 | locus YAL030W, strain snc1, stronger effect = lower value 0.981 | locus YBL061C, strain skt5, stronger effect = lower value 0.976 | locus YBR009C, strain hhf1, stronger effect = lower value 0.958 | locus YBR021W, strain FUR4, stronger effect = lower value 0.914 | locus YBR023C, strain chs3, stronger effect = lower value 0.966 | locus YBR171W, strain sec66, stronger effect = lower value 0.999 | locus YBR229C, strain ROT2, stronger effect = lower value 0.977 | locus YBR231C, strain swc5, stronger effect = lower value 0.978 | locus YBR279W, strain paf1, stronger effect = lower value 0.956 | locus YCL011C, strain gbp2, stronger effect = lower value 0.935 | locus YCL016C, strain dcc1, stronger effect = lower value 0.936 | locus YCL029C, strain bik1, stronger effect = lower value 0.948 | locus YCL061C, strain MRC1, stronger effect = lower value 0.954 | locus YCL069W, strain vba3, stronger effect = lower value 0.977 | locus YCR088W, strain abp1, stronger effect = lower value 0.981 | locus YDL005C, strain med2, stronger effect = lower value 0.99 | locus YDL035C, strain GPR1, stronger effect = lower value 0.954 | locus YDL040C, strain nat1, stronger effect = lower value 0.993 | locus YDL074C, strain BRE1, stronger effect = lower value 0.946 | locus YDL101C, strain DUN1, stronger effect = lower value 0.965 | locus YDL134C, strain PPH21, stronger effect = lower value 0.909 | locus YDL185W, strain tfp1, stronger effect = lower value 0.961 | locus YDL192W, strain arf1, stronger effect = lower value 0.95 | locus YDR001C, strain nth1, stronger effect = lower value 0.973 | locus YDR069C, strain doa4, stronger effect = lower value 0.965 | locus YDR101C, strain arx1, stronger effect = lower value 0.961 | locus YDR137W, strain rgp1, stronger effect = lower value 0.977 | locus YDR150W, strain NUM1, stronger effect = lower value 0.98 | locus YDR159W, strain sac3, stronger effect = lower value 0.966 | locus YDR162C, strain NBP2, stronger effect = lower value 0.945 | locus YDR195W, strain ref2 1.01 | locus YDR297W, strain sur2, stronger effect = lower value 0.981 | locus YDR318W, strain mcm21, stronger effect = lower value 0.947 | locus YDR334W, strain swr1, stronger effect = lower value 0.949 | locus YDR335W, strain msn5, stronger effect = lower value 0.967 | locus YDR388W, stronger effect = lower value 0.986 | locus YDR392W, strain spt3, stronger effect = lower value 0.849 | locus YDR502C, strain sam2, stronger effect = lower value 0.98 | locus YEL003W, strain gim4, stronger effect = lower value 0.967 | locus YEL037C, strain rad23, stronger effect = lower value 0.962 | locus YEL061C, strain CIN8 (second series), stronger effect = lower value 0.974 | locus YEL061C, strain CIN8, stronger effect = lower value 0.976 | locus YER016W, strain bim1, stronger effect = lower value 0.964 | locus YER110C, stronger effect = lower value 0.989 | locus YER111C, strain swi4, stronger effect = lower value 0.949 | locus YER155C, strain BEM2 (second series), stronger effect = lower value 0.947 | locus YER155C, strain BEM2, stronger effect = lower value 0.992 | locus YER167W, strain BCK2, stronger effect = lower value 0.962 | locus YFR010W, strain ubp6, stronger effect = lower value 0.958 | locus YGL078C, strain dbp3, stronger effect = lower value 0.964 | locus YGL086W, strain mad1, stronger effect = lower value 0.964 | locus YGL167C, strain pmr1, stronger effect = lower value 0.971 | locus YGL173C, strain kem1, stronger effect = lower value 0.983 | locus YGL227W, strain vid30, stronger effect = lower value 0.997 | locus YGL240W, strain doc1, stronger effect = lower value 1.01 | locus YGL248W, strain PDE1, stronger effect = lower value 0.916 | locus YGL253W, strain hxk2, stronger effect = lower value 0.968 | locus YGR078C, strain PAC10, stronger effect = lower value 0.882 | locus YGR135W, strain pre9, stronger effect = lower value 0.94 | locus YGR229C, strain SMI1, stronger effect = lower value 0.957 | locus YGR252W, strain gcn5, stronger effect = lower value 0.967 | locus YHR013C, strain ard1, stronger effect = lower value 0.975 | locus YHR027C, strain rpn1, stronger effect = lower value 0.962 | locus YHR030C, strain SLT2, stronger effect = lower value 0.969 and 0.993 | locus YHR079C, strain IRE1 (second series), stronger effect = lower value 0.961 | locus YHR079C, strain IRE1, stronger effect = lower value 0.985 | locus YHR094C, strain hxt1, stronger effect = lower value 0.974 | locus YHR129C, strain ARP1, stronger effect = lower value 0.958 | locus YHR142W, strain chs7, stronger effect = lower value 0.981 | locus YHR200W, strain rpn10, stronger effect = lower value 0.952 | locus YIL066C, strain RNR3, stronger effect = lower value 0.915 | locus YIL073C, strain SPO22, stronger effect = lower value 0.952 | locus YIL125W, strain kgd1, stronger effect = lower value 0.98 | locus YIR030C, strain dcg1, stronger effect = lower value 0.98 | locus YJL092W, strain hpr5, stronger effect = lower value 0.966 | locus YJL095W, strain BCK1 (second series), stronger effect = lower value 0.976 | locus YJL095W, strain BCK1, stronger effect = lower value 0.898 and 0.992 | locus YJL115W, strain asf1, stronger effect = lower value 0.979 | locus YJL129C, strain trk1, stronger effect = lower value 1.01 | locus YJL134W, strain LCB3, stronger effect = lower value 0.98 | locus YJL154C, strain vps35, stronger effect = lower value 0.985 | locus YJL164C, strain tpk1, stronger effect = lower value 0.928 | locus YJL166W, strain qcr8, stronger effect = lower value 0.976 | locus YJL168C, strain set2, stronger effect = lower value 0.974 | locus YJL187C, strain SWE1 (second series), stronger effect = lower value 0.885 | locus YJR043C, strain POL32, stronger effect = lower value 0.879 | locus YJR066W, strain TOR1, stronger effect = lower value 0.951
